What all share (assay): DAPPL (digital affinity profiling via proximity ligation, sequencing); 10 mM Tris-HCl pH 7.5, 50 mM NaCl, 1 mM DTT, 4% glycerol, room temperature, 30 min; GST-TFs on glutathione beads, 16-mer random dsDNA library, 0.1% formaldehyde crosslink after washing; high values mean tight binding
The target of one assay is T1, FLI1 (Homo sapiens, UniProt Q01543 1-452).
T1 sequence: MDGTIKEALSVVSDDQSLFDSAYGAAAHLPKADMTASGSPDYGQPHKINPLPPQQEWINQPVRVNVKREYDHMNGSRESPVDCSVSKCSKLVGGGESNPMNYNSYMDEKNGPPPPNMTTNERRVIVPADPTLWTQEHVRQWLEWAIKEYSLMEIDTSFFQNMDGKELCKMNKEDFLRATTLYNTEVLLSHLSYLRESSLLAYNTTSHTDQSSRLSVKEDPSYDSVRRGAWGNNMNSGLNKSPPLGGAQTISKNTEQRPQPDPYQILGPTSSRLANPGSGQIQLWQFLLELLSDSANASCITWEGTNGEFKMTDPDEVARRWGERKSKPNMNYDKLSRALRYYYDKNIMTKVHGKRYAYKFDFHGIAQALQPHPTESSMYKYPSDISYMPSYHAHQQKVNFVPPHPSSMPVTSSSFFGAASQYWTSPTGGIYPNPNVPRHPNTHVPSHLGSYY
Conditions: protein: recombinant; tags: N-terminal GST; dsDNA, one strand shown. Put shortly: (§1)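 Pools were built from human transcription factors expressed in yeast as GST fusions, captured on glutathione beads and DNA-barcoded, along with a tag-only sample. Incubation with 200 nmole of a 16-mer random double-stranded DNA library lasted 30 min at room temperature in Tris/NaCl/DTT/glycerol buffer, and was followed by washing, 0.1% formaldehyde crosslinking, proximity ligation, PCR amplification and Illumina NextSeq500 sequencing. Binding signal is the quotient of each hexamer's read frequency for a factor and its frequency for the tag-only sample.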

The target in another assay is T2, ELK1 (Homo sapiens, UniProt P19419 1-428).
T2 sequence: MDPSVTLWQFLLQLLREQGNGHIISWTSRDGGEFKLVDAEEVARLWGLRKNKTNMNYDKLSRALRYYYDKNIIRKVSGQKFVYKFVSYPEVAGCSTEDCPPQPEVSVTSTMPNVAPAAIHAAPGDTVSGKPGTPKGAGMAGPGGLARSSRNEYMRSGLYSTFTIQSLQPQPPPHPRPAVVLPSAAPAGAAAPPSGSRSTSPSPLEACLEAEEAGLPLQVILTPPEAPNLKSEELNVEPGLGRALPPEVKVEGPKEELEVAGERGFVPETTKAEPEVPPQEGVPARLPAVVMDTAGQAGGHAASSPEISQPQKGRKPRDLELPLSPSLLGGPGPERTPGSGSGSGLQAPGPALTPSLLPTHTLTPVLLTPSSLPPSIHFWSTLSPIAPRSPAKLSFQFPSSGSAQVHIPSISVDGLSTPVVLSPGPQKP
Conditions: protein: recombinant; tags: N-terminal GST; dsDNA, one strand shown. In short, it runs like this:
as §1

The target of a further assay is T3, GABPA (Homo sapiens, UniProt Q06546 1-454).
T3 sequence: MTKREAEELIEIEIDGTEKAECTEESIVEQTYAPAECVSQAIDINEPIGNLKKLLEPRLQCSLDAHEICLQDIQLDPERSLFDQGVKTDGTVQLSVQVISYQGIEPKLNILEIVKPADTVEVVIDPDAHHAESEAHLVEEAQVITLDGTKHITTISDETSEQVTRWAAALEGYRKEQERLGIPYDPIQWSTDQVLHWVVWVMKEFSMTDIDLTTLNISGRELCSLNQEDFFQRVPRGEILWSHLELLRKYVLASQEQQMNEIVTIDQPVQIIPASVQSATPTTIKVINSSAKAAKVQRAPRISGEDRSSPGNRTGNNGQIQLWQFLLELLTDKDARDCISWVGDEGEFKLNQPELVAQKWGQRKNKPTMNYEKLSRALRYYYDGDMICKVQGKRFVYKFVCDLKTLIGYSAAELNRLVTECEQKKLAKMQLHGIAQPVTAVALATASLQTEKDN
Conditions: protein: recombinant; tags: N-terminal GST; dsDNA, one strand shown. In short, it runs like this: as §1

The target in the next assay is T4, ERG (Homo sapiens, UniProt P11308 1-479).
T4 sequence: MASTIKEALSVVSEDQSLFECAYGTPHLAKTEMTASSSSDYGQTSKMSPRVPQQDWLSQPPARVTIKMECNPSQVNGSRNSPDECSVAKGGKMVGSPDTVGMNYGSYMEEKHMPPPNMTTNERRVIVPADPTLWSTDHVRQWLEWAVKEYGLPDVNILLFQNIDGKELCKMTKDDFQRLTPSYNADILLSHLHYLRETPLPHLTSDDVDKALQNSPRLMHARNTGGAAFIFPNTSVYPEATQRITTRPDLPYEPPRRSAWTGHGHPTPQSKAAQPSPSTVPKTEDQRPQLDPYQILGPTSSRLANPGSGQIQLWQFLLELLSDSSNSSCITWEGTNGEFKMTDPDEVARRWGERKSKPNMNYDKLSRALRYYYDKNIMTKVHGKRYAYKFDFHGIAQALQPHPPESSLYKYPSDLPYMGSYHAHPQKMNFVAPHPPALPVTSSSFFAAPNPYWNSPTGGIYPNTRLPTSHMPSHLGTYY
Conditions: protein: recombinant; tags: N-terminal GST; dsDNA, one strand shown. In short, it runs like this: as §1

The target of a further assay is ELF1 (Homo sapiens, UniProt P32519 1-619). Conditions: protein: recombinant; tags: N-terminal GST; dsDNA, one strand shown. In short, it runs like this:
as §1

The next assay deals with T5, EHF (Homo sapiens, UniProt Q9NZC4 1-300).
T5 sequence: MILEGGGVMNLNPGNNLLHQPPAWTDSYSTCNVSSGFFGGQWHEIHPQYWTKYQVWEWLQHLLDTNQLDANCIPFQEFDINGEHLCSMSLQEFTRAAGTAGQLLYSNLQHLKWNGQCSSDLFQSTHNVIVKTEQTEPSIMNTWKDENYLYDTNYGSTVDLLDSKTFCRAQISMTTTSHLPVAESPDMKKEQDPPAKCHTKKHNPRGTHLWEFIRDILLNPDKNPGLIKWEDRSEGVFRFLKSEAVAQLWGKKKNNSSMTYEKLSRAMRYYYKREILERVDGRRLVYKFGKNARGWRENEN
Conditions: protein: recombinant; tags: N-terminal GST; dsDNA, one strand shown. Put shortly: as §1

In a further assay the target is SPI1 (Homo sapiens, UniProt P17947 1-270). Conditions: protein: recombinant; tags: N-terminal GST; dsDNA, one strand shown. Put shortly: as §1
A further assay addresses SPIB (Homo sapiens, UniProt Q01892 1-262). Conditions: protein: recombinant; tags: N-terminal GST; dsDNA, one strand shown. Put shortly: as §1
A further assay deals with T6, ELK3 (Homo sapiens, UniProt P41970 1-407).
T6 sequence: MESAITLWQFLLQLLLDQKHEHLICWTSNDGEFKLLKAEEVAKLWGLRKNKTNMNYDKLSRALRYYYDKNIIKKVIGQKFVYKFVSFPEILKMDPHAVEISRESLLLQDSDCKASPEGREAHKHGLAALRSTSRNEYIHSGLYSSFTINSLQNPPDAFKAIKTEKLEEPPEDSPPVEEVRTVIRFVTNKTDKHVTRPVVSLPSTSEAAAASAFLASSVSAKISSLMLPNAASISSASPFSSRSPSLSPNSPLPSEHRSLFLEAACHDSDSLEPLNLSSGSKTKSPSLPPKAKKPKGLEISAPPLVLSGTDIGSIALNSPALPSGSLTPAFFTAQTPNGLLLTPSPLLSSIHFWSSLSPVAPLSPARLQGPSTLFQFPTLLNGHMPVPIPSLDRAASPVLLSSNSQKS
Conditions: protein: recombinant; tags: N-terminal GST; dsDNA, one strand shown. In short, it runs like this: as §1

In the next assay the target is T7, FEV (Homo sapiens, UniProt Q99581 1-238).
T7 sequence: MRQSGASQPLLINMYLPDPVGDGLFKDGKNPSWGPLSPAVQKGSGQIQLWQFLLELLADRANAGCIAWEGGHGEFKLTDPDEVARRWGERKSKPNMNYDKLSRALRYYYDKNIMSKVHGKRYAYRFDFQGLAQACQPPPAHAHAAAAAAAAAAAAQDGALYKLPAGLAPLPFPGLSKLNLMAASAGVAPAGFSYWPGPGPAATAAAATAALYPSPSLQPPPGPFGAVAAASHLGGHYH
Conditions: protein: recombinant; tags: N-terminal GST; dsDNA, one strand shown. In short, it runs like this:
as §1

In the next assay the target is ETV5 (Homo sapiens, UniProt P41161 1-510). Conditions: protein: recombinant; tags: N-terminal GST; dsDNA, one strand shown. In short, it runs like this:
as §1

The target in a further assay is HSF1 (Homo sapiens, UniProt Q00613 1-529). Conditions: protein: recombinant; tags: N-terminal GST; chain copies: 3; dsDNA, one strand shown. Put shortly: as §1
In a further assay the target is T8, SPIC (Homo sapiens, UniProt Q8N5J4 1-248).
T8 sequence: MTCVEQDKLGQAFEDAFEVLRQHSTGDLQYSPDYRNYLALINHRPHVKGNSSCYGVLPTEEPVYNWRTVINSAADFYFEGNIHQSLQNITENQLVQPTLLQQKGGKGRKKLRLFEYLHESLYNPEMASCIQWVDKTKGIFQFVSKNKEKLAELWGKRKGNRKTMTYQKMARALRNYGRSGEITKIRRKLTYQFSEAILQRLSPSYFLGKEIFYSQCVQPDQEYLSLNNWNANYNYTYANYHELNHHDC
Conditions: protein: recombinant; tags: N-terminal GST; dsDNA, one strand shown. In short, it runs like this:
as §1

A further assay addresses ELF4 (Homo sapiens, UniProt Q99607 1-663). Conditions: protein: recombinant; tags: N-terminal GST; dsDNA, one strand shown. Put shortly:
as §1

A further assay concerns the target T9, ELK4 (Homo sapiens, UniProt P28324-2 1-405).
T9 sequence: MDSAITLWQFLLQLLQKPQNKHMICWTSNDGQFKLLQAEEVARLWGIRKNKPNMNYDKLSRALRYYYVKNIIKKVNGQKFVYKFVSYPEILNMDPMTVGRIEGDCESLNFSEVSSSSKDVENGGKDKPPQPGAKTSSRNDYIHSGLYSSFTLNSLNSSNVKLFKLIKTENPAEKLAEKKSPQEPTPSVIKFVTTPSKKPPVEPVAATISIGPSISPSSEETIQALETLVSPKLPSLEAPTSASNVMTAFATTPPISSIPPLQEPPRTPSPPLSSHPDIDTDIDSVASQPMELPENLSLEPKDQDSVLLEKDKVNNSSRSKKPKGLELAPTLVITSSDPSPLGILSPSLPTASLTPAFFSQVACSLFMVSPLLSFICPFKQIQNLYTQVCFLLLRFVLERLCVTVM
Conditions: protein: recombinant; tags: N-terminal GST; dsDNA, one strand shown. Put shortly: as §1

A further assay deals with T10, ETV2 (Homo sapiens, UniProt O00321 1-342).
T10 sequence: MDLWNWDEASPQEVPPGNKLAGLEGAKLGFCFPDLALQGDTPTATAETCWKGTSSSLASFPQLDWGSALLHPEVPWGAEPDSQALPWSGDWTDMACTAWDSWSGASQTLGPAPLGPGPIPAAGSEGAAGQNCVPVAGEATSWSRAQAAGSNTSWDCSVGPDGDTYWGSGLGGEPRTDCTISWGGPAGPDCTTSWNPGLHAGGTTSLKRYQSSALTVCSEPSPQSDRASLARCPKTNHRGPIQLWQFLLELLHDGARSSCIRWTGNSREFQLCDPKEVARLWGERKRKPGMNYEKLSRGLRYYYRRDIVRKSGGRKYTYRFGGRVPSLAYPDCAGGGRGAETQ
Conditions: protein: recombinant; tags: N-terminal GST; dsDNA, one strand shown. Put shortly: as §1

Another assay has as its target T11, ELF3 (Homo sapiens, UniProt P78545 1-371).
T11 sequence: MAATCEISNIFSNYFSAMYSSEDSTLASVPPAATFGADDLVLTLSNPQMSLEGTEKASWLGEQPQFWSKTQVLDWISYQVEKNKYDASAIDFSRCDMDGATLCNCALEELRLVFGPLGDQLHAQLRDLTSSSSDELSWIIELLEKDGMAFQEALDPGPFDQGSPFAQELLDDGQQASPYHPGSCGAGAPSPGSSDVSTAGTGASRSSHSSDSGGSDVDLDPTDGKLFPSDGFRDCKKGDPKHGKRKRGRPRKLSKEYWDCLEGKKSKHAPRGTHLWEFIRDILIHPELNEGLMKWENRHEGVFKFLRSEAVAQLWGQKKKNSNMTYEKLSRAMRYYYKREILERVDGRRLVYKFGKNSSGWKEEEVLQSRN
Conditions: protein: recombinant; tags: N-terminal GST; dsDNA, one strand shown. In short, it runs like this: as §1

The next assay addresses CRX (Homo sapiens, UniProt O43186 1-299). Conditions: protein: recombinant; tags: N-terminal GST; dsDNA, one strand shown. In short, it runs like this:
as §1

The target of a further assay is ETV1 (Homo sapiens, UniProt P50549 1-477). Conditions: protein: recombinant; tags: N-terminal GST; dsDNA, one strand shown. In short, it runs like this:
as §1

Chain of ETV1 (P50549 whole entry): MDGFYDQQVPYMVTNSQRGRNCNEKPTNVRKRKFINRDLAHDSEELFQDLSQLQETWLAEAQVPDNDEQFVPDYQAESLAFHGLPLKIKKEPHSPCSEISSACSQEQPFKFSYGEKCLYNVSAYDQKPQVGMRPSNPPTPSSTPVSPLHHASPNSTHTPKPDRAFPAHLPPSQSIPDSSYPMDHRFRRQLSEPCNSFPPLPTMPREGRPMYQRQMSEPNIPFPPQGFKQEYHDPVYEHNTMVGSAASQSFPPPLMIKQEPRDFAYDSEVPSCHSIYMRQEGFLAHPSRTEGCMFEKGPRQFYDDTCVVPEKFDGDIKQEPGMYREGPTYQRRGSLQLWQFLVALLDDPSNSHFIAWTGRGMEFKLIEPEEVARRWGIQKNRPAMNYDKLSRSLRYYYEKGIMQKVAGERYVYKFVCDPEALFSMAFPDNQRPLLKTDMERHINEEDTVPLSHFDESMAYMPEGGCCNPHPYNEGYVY
Chain of ELF4 (Q99607 whole entry): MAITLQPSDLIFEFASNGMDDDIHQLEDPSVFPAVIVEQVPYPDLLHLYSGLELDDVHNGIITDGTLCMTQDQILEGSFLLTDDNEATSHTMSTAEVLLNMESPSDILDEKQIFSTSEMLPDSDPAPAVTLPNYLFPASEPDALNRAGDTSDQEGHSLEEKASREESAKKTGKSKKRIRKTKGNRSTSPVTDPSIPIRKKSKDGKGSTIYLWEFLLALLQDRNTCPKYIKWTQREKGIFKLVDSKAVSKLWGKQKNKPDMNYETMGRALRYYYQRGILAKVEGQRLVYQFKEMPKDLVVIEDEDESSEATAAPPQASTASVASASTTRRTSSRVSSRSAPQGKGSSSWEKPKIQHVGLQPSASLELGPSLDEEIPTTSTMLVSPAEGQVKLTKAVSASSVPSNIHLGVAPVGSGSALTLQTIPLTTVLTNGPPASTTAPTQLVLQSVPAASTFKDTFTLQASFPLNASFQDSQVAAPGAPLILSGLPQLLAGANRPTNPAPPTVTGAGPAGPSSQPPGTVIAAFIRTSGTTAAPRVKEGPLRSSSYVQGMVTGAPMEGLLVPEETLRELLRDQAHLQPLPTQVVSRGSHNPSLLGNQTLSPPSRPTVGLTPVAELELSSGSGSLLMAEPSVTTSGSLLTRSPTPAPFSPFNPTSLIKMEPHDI
Chain of ELF1 (P32519 whole entry): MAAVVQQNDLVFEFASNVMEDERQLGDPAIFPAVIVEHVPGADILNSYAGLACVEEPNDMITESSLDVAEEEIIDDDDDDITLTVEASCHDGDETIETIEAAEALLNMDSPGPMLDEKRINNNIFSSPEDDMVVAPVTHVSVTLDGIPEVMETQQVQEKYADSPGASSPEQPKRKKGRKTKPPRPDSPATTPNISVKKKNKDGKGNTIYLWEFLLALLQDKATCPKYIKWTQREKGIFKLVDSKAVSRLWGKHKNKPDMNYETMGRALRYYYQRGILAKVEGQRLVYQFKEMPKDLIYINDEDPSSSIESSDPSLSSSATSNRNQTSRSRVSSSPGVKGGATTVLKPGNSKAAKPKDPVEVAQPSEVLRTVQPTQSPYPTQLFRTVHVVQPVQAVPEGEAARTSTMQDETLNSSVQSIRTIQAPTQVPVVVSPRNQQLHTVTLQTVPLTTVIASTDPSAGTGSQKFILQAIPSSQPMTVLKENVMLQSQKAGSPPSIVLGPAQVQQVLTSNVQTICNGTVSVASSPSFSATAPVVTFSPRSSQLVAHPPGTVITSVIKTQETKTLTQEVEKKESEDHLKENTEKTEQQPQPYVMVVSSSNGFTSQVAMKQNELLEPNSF
Chain of CRX (O43186 whole entry): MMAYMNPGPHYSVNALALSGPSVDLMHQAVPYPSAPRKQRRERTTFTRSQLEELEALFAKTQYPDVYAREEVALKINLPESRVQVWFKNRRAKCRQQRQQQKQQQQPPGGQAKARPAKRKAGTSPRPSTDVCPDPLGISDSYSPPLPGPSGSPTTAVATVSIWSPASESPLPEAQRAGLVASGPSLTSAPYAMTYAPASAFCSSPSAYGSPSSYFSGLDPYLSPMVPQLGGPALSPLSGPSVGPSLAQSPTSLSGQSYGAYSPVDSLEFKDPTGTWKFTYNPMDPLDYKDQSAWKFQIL
Chain of ETV5 (P41161 whole entry): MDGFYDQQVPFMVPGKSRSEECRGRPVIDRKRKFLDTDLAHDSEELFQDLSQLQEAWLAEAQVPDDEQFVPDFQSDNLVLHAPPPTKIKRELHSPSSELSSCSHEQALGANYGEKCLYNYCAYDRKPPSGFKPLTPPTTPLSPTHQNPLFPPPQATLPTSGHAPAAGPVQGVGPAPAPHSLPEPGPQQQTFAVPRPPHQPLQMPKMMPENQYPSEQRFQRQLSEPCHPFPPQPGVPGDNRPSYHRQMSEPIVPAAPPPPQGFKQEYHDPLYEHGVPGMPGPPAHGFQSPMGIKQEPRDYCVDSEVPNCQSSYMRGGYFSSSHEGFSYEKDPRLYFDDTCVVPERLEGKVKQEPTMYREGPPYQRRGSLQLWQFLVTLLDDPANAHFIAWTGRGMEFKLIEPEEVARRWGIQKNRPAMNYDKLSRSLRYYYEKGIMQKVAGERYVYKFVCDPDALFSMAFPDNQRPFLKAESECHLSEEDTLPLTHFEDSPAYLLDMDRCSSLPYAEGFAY
Chain of HSF1 (Q00613 whole entry): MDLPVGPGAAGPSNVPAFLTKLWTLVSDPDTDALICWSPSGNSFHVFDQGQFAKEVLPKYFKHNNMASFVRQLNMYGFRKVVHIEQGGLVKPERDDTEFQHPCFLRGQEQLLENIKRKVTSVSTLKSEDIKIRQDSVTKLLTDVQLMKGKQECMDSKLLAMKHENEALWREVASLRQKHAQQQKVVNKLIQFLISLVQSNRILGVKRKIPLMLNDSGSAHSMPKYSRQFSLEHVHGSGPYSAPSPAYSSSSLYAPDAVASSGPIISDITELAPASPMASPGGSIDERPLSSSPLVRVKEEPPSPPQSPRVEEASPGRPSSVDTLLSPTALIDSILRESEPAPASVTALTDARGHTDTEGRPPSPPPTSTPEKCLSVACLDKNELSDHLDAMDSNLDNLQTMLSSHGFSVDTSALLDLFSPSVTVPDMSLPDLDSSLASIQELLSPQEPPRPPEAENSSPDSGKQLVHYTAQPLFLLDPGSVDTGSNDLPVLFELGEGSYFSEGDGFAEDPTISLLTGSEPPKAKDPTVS
Chain of SPIB (Q01892 whole entry): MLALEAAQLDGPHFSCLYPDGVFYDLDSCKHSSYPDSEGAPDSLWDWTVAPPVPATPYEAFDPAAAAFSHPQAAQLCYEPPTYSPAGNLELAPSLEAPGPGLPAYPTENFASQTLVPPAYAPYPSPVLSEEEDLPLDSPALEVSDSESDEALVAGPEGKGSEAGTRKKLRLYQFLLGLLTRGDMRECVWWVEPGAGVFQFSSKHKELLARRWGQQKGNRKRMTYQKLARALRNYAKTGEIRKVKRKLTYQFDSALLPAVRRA

TACTCG: the binding signal was 1.33 fold enrichment (6-mer frequency, TF over GST control) in the assay with FLI1; 1.29 fold enrichment (6-mer frequency, TF over GST control) with ELK1; 1.34 fold enrichment (6-mer frequency, TF over GST control) with GABPA; 1.14 fold enrichment (6-mer frequency, TF over GST control) in the assay with ERG; 1.34 fold enrichment (6-mer frequency, TF over GST control) with ELF1; 1.16 fold enrichment (6-mer frequency, TF over GST control) with EHF. Also, the binding signal with SPI1 was 1.22 fold enrichment (6-mer frequency, TF over GST control); with SPIB it was 1.18 fold enrichment (6-mer frequency, TF over GST control); with ELK3, 1.22 fold enrichment (6-mer frequency, TF over GST control); with FEV, 1.23 fold enrichment (6-mer frequency, TF over GST control); with ETV5 it was 1.28 fold enrichment (6-mer frequency, TF over GST control); in the assay with HSF1, 1.72 fold enrichment (6-mer frequency, TF over GST control). Besides, the binding signal was 1.25 fold enrichment (6-mer frequency, TF over GST control) with SPIC; 1.22 fold enrichment (6-mer frequency, TF over GST control) in the assay with ELF4; 1.3 fold enrichment (6-mer frequency, TF over GST control) in the assay with ELK4; 1.19 fold enrichment (6-mer frequency, TF over GST control) with ETV2; 1.29 fold enrichment (6-mer frequency, TF over GST control) with ELF3; 1.38 fold enrichment (6-mer frequency, TF over GST control) with CRX. The binding signal with ETV1 is 1.26 fold enrichment (6-mer frequency, TF over GST control).

Values taken from PMC7862700, “An all-to-all approach to the identification of sequence-specific readers for epigenetic DNA modifications on cytosine”.
